Laboratory results reported in PubChem BioAssay.
Calls of active or inactive are those of the source.

Experiments:
Albumin (Bos taurus) = Albumin (Bos taurus) (UniProt P02769); test: bovine serum albumin binders on microarray, profiling panel, artefact control for SMM control protein annotation, biochemical, small-molecule microarray, Alexa647 label, 635/667 nm fluorescence (AID 1118); conditions: BSA-A647 binding, fluorescence 635 nm, higher = more signal;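 further: score merges 667 nm emission intensity and signal-to-noise per printed compound spot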
Albumin (Bos taurus), sequence (P02769 whole entry, looked up): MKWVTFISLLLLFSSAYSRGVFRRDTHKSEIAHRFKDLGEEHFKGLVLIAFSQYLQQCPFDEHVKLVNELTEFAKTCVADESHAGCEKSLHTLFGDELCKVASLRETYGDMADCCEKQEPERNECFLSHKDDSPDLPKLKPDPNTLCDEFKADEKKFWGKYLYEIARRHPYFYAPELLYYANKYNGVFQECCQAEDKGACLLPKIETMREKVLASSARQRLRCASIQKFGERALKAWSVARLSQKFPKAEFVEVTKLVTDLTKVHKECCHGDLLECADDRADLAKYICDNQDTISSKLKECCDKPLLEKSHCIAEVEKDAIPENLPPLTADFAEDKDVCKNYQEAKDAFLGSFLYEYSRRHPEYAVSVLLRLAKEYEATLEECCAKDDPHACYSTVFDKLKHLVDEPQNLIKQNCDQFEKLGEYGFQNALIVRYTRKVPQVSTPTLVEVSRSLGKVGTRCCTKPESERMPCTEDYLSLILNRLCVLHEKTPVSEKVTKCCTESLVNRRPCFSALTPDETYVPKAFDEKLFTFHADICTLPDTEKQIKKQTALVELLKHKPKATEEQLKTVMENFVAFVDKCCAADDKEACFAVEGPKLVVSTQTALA

[1] = small-molecule microarray binders of probe aXIP, primary screen, biochemical, NeuroSMM set, 635/667 nm fluorescence (AID 1119); conditions: higher = more signal, called active from +8 up or from −8 down;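 further: probe is the protein aXip251-270 applied at 1 µg/mL to compound-printed slides; binding of probe to printed compounds measured as 667 nm fluorescence plus signal to noise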
[2] = small-molecule binders of probe aNOTCH3, primary screen, biochemical, small-molecule microarray, 635/667 nm fluorescence (AID 1120); conditions: higher = more signal;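 further: probe is a biotin-tagged antibody raised against NOTCH3 rather than NOTCH3 protein; score merges spot fluorescence near 667 nm with spot signal to noise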
[3] = small-molecule binders of probe aNOTCH2, primary screen, biochemical, small-molecule microarray, 635/667 nm fluorescence (AID 1121); conditions: higher = more signal;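 further: score merges feature fluorescence read at 667 nm with its signal to noise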
[4] = molecular target: Carbonic anhydrase 2 (Homo sapiens) (UniProt P00918); test: CAII small-molecule binders, profiling panel, biochemical, small-molecule microarray, Alexa647-labelled CAII (AID 1122); conditions: CAII-A647 binding fluorescence, higher = more signal
[5] = COS7 lysate on small-molecule microarray, probe aHis, 635 nm (AID 1123); conditions: COS7 cell lysate, fluorescence, higher = more signal;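 further: z-score combines 667nm fluorescence intensity with signal-to-noise per printed compound spot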
[6] = compound binding in COS7 lysate, probe aLAP1, primary screen, cell lysate, small-molecule microarray (AID 1124); conditions: probe aLAP1, fluorescence, higher = more signal;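 further: lysate comes from COS7 cells expressing LAP1 and is applied at 0.3 µg/mL; score merges spot fluorescence near 667 nm with signal-to-noise over triplicate slides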
Sam68 (KHDRBS1) = test: Sam68 small-molecule binders, primary screen, biochemical, small-molecule microarray, 635 nm fluorescence (AID 1125); conditions: small-molecule microarray binding, higher = more signal;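 further: score merges 667 nm channel intensity with signal to noise over triplicate slides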
[7] = tested on: Chordin-like protein 2 (CHRDL2); test: CHRDL2 small-molecule binders, primary screen, biochemical, small-molecule microarray, 635 nm fluorescence (AID 1126); conditions: small-molecule microarray binding, fluorescence 635 nm; higher = more signal;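 further: printed compound slides probed with Chrdl2 protein at 4 µg/mL for 1 h at 4 C; score merges 667 nm emission intensity with signal to noise over three replicate slides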
[8] = molecular target: Concanavalin-A (Canavalia ensiformis) (UniProt P02866); test: ConA small-molecule binders, primary screen, artefact control for SMM control protein annotation, biochemical, small-molecule microarray, Alexa647 label, 635 nm (AID 1127); conditions: ConA-A647 binding fluorescence, higher = more signal;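 further: z combines 667 nm emission intensity with signal-to-noise across three replicate slides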
Concanavalin-A (Canavalia ensiformis), sequence (P02866 whole entry, looked up): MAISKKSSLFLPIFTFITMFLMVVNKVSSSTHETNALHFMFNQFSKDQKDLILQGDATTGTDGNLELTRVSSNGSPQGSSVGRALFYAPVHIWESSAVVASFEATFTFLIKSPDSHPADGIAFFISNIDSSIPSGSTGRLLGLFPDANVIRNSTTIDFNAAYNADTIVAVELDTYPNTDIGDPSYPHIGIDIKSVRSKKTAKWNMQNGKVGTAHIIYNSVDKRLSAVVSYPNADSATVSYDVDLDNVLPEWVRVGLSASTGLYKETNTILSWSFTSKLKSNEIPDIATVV

| Compound | composite z-score (Albumin (Bos taurus)) | composite Z-score [1] | composite z-score [2] | composite z-score [3] | composite z-score [4] | composite z-score [5] | composite z-score [6] | composite z-score (Sam68 (KHDRBS1)) | composite z-score [7] | composite z-score [8] |
| --- | --- | --- | --- | --- | --- | --- | --- | --- | --- | --- |
| COC(=O)CC1OC1[C@H](C)[C@@H](OC)C(C)C (stereo not given in full) | -0.294 | 0.406 (inactive) | -0.0647 | -0.124 | 0.232 | -0.64 | 0.229 | -0.22 | 1.03 | -0.321 |
| CCCCCCc1nc(CCCc2cc3c(c(CCCCCC)n2)[Si](C(C)C)(C(C)C)O[C@H]3c2ccccc2)cc2c1[Si](C(C)C)(C(C)C)O[C@H]2c1ccccc1 | -0.27 | 0.248 (inactive) | -0.0284 | -0.14 | -0.156 | -0.0088 | -0.0919 | -0.14 | -0.0538 | 0.314 |
| CC(=O)OC[C@H]1O[C@@H](ON=C(C)CCN2CCc3nc(-c4ccccc4)c(-c4ccccc4)cc3C2)[C@H](OC(C)=O)[C@@H](OC(C)=O)[C@@H]1OC(C)=O | 0.507 | -0.0295 (inactive) | 0.12 | -0.156 | 0.16 | 0.614 | 0.717 | 1.3 | 0.346 | 0.878 |
| CO[C@@H]1COC(=O)CCC[C@@H](C)[C@H](OC)COC(=O)[C@H](Cc2ccccc2)NC(=O)CC=C[C@H]1C | -0.603 | 0.274 (inactive) | -0.16 | -0.175 | -0.571 | -1.42 | -0.34 | -1.56 | 1.39 | -1.21 |
| CC(C)=NOCc1ccc(-c2cc(-c3ccccc3)no2)cc1 | -0.205 | -0.0363 (inactive) | -0.0984 | -0.169 | -0.145 | -0.676 | 0.0863 | 0.059 | 0.14 | 0.0293 |
| COc1ccc(COC(=O)NN=C2C[C@@H](O)[C@@H](O)[C@@H]3[C@@H]4C(=O)N(c5ccc(F)cc5F)C(=O)[C@@H]4CC[C@@H]23)cc1 | 0.688 | -0.0662 (inactive) | 0.112 | -0.14 | -0.416 | -0.413 | -0.2 | -0.356 | -0.0448 | 0.454 |
| CC(C)CON=C1C[C@@H](O)[C@@H](O)[C@@H]2[C@@H]3C(=O)N(Cc4ccccc4)C(=O)[C@@H]3CC[C@@H]12 | 0.0737 | 0.156 (inactive) | -0.0679 | -0.153 | -0.111 | -0.137 | -0.0468 | 0.631 | 0.716 | -0.0393 |
| CCOC(=O)NN=C1C[C@@H](O)[C@@H](O)[C@@H]2[C@@H]3C(=O)N(C[C@@H]4CCCO4)C(=O)[C@@H]3CC[C@@H]12 | 0.16 | -0.354 (inactive) | 0.0927 | -0.166 | 0.0815 | 0.361 | 0.649 | 0.339 | 0.0214 | 0.437 |
| CCc1cc2c(nc1CC)CCN(CCC(C)=NOC[C@@H](O)COCc1ccco1)C2 | -0.576 | -0.206 (inactive) | 1.03 | 0.31 | 0.193 | -0.988 | 0.377 | 0.226 | 1.57 | 0.212 |
| O=C1[C@H]2[C@H]3[C@H](O)[C@H](O)CC(=NOC[C@@H](O)COCc4ccco4)[C@H]3CC[C@H]2C(=O)N1C1CCCCC1 | -0.709 | -0.47 (inactive) | 0.0459 | -0.258 | -0.379 | -0.317 | -0.342 | 0.191 | 1.42 | -0.843 |
| CCCCCN1CC=CC23O[C@@H]4C=CCOC(=O)[C@@H]4[C@H]2C(=O)N(CCCCCCO)[C@@H]3C1=O (stereo not given in full) | 0.798 | 0.401 (inactive) | -0.306 | -0.0811 | 0.81 | 0.629 | 0.902 | -0.662 | -1.21 | -0.367 |
| C=CCOC(=O)[C@H]1[C@@H]2C(=O)O[C@@H](c3ccccc3)[C@@H](c3ccccc3)N2[C@@H](c2ccc(OCCOC(=O)[C@H]3C[C@H]4C(=O)N5CCC[C@H]5C(=O)N4[C@H]3c3cccc(OCCO)c3)cc2)[C@]12C(=O)Nc1ccc(I)cc12 | 0.898 | 1.9 (inactive) | 1.36 | 0.554 | 0.879 | 3.06 | 1.25 | 1.29 | 1.24 | 1.23 |
| C=CCNC(=O)[C@H]1[C@@H]2C(=O)O[C@@H](c3ccccc3)[C@@H](c3ccccc3)N2[C@@H](c2ccc(O)cc2)[C@]12C(=O)N(C(=O)OCCOC)c1ccc(C#CC3=CCCCC3)cc12 | 0.633 | 0.62 (inactive) | 1.27 | 0.396 | 0.296 | 2.23 | 1.78 | 1.3 | 0.966 | 1.09 |
| C=C(/C(=C/C[C@@H](OC(=O)c1ccncc1)c1ccc(OCCO)cc1)c1cnc2ccccc2c1)C(C)C | 0.155 | -0.128 (inactive) | 0.201 | -0.134 | 0.675 | -0.842 | 0.727 | 1.22 | 0.952 | 1.08 |
| COc1ccc([Si](C)(C)[C@@H]2[C@@H](CC(=O)N3CCC[C@H]3CO)O[C@]3(C(=O)N(Cc4cccc(N5CCC5=O)c4)c4ccccc43)[C@H]2C)cc1 | 0.263 | 0.188 (inactive) | 0.239 | -0.0288 | 0.14 | 2.25 | 0.317 | 1.31 | 0.453 | 0.811 |
| CO[C@H]1O[C@H](CO)[C@@H](OC(=O)Nc2ccc3c(c2)OCO3)[C@H](OC(=O)Nc2ccccc2-c2ccccc2)[C@@H]1OC(=O)Nc1ccccc1-c1ccccc1 | 0.929 | 0.558 (inactive) | 0.276 | 0.186 | 0.543 | 2.08 | 0.429 | 1.28 | -0.116 | 1.17 |
